From PubChem BioAssay
Sampled rows, rich in hits. Any-hit rate of the full collection: about 3.6%.
D1 antag: blocks dopamine activation of the human D1 receptor | hit rate 3.2% among 360,000 | activity change, negative = inhibition, % at 10 µM | HEK293 TREx D1 cells, calcium flux, dopamine EC80; active compounds read low; in the data active = activity change below about -30%; also: % is scaled to controls: 0 for no effect and ±100 for the full control effect
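Tetracycline-induced HEK293 Trex D1 cells, force-coupled to calcium, dye-loaded; compounds added and read 180 s, then EC80 dopamine added and calcium flux tracked kinetically another 180 s.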
TRHR PAM: TRH receptor (human) allosteric enhancement; TRHR cells, fluo-8 calcium fluorescence, EC20 TRH enhancement; enhancement, % at 2 µM; P34981; hit rate 0.66% among 360,000; AID 493056; in the data active = enhancement above about 30%; also: 0% is about no effect
Target sequence (P34981 whole entry, looked up): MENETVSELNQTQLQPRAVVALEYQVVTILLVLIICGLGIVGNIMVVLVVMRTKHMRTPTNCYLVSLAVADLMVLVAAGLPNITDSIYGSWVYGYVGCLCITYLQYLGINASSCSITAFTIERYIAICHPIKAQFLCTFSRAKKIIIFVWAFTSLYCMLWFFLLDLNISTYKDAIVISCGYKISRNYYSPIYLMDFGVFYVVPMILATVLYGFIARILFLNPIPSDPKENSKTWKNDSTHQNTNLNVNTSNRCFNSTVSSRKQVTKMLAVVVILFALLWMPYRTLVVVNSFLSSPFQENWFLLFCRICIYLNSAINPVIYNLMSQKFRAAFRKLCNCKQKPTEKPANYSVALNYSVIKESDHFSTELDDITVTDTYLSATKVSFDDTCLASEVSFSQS
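TRHR-expressing cells loaded with fluo-8 calcium dye were read kinetically (ex 480/em 530) during compound addition, then stimulated with an EC20 of TRH (10 nM final). Enhancement of the Gq-mediated intracellular calcium response was scored.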
D1 potentiator: human D1 dopamine receptor positive modulation | P21728 | HEK293 TREx D1 cells, calcium flux, dopamine EC20 potentiation | potentiation, % at 10 µM | hit rate 0.036% among 360,000 | AID 504651; in the data active = potentiation above about 30%; also: 0% is about no effect
D1 ag: activates the human D1 dopamine receptor. HEK293 T-REx D1 cells, calcium flux, agonist mode. activation, % at 2 µM. hit rate 1% among 360,000. AID 504660; also: 0% is about no effect
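Agonism was scored from calcium flux recorded over 180 s (1 read/s) after pintool compound addition, following a 10-cycle baseline. Cells were inducible force-coupled HEK293 TREx D1, plated overnight at 30 C and loaded with no-wash calcium dye.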
LDHA block: LDHA (human) enzyme inhibition; P00338; purified LDHA, NADH/diaphorase-resazurin fluorescence; active compounds read low; activity change, % (values are at about 110 or 230 µM); hit rate 0.15% among 480,000; in the data active = activity change below about -30%;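 also: plate controls were DMSO wells for no effect and wells without enzyme for full effect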
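LDH5 2 nM; NADH 0.06 mM, pyruvate 0.2 mM; 200 mM Tris pH 7.4, EDTA, Tween-20; 5 min RT. Detection: diaphorase 0.133 mg/mL + resazurin 37 µM, fluorescence ex540/em590 at 0 and 20 min; normalized to enzyme-free and DMSO wells.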
TRHR agonist: activates the human TRH receptor; activation, % at 2 µM; TRHR cells, calcium flux fluo-8, FDSS agonist mode; hit rate 0.18% among 360,000; also: 0% is about no effect
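In this calcium-flux screen, cells bearing human TRHR are dye-loaded with fluo-8, baselined for 10 cycles, then exposed to library compounds; positive kinetic calcium responses during the agonist phase mark hits, with TRH as control.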
Starred values were filed as active, the others as inactive. Rule as the data show it, unless noted: active = activation above about 30%; inactive = the rest.

`CC(C#N)Sc1nnc2c(Cl)cc(C(F)(F)F)cn12` (stereo not drawn) gave LDHA block 5.
For CCOc1ccc(NC(=O)CC2C(=O)N(c3ccc(Cl)cc3)C(=O)N2Cc2cccs2)cc1 (stereo not drawn) the results were D1 antag -74*, TRHR PAM 4, D1 potentiator -3, D1 ag 1, LDHA block -16 and TRHR agonist 0.
For Cc1cccc(/C=C/C(=O)c2cc3ccccc3oc2=O)c1 the results were LDHA block 9.
`COc1ccc(NC(=O)c2cc(S(=O)(=O)N3CCc4ccccc43)cn2C)cc1` gave D1 antag 10, TRHR PAM 3, D1 potentiator 1, D1 ag 0, LDHA block -13 and TRHR agonist 0.
For Cc1cccc(C)c1OCCN the results were LDHA block 4.
Cc1c(C)n(CCc2ccccc2)c2ncnc(NCCCO)c12 was read as D1 antag -32*, TRHR PAM 6, D1 potentiator -7, D1 ag -1, LDHA block -3 and TRHR agonist -1.
`Cc1ccccc1Cn1c(COc2ccc(Cl)cc2)nc2ccccc21` gave D1 antag -65*, TRHR PAM 3, D1 potentiator -3, D1 ag 62*, LDHA block 1 and TRHR agonist -1.
`CC(=O)CC1(C)OC(N)=C(C#N)C1(C#N)C#N` (stereo not drawn) gave D1 antag -30*, TRHR PAM 9, D1 potentiator 4, D1 ag 0, LDHA block 2 and TRHR agonist 0.
Screening C/C(=N\NC(=O)c1nnn(-c2nonc2N)c1-c1ccccc1)c1cccnc1 returned D1 antag -7, TRHR PAM -5, D1 potentiator -2, D1 ag 4, LDHA block -2 and TRHR agonist 0.
Screening O=C(CCC1CCCC1)N(Cc1ccc2cc[nH]c2c1)C1CC1 returned LDHA block 5.
For Cc1cccc(/C=C\c2nc3ccccc3c(=O)[nH]2)c1 the results were D1 antag 4, TRHR PAM 0, D1 potentiator -5, D1 ag 2, LDHA block -6 and TRHR agonist 1.
`O=C(CSc1nc2nc[nH]c2c(=O)[nH]1)NCc1ccccc1Cl` gave LDHA block 0.
Screening O=C1CCCN1c1ncc(S(=O)(=O)c2ccc([N+](=O)[O-])cc2)s1 returned D1 antag -47*, TRHR PAM -5, D1 potentiator -4, D1 ag 13, LDHA block -9 and TRHR agonist -1.
Cc1noc(C)c1COC(=O)c1ccccc1Sc1ccccc1C#N was read as D1 antag -38*, TRHR PAM -14, D1 potentiator -10, D1 ag 14, LDHA block -6 and TRHR agonist 1.
`CC(C)CCNC(=O)CCCn1c(=O)c2cccn2c2ccccc21` gave D1 antag -37*, TRHR PAM 12, D1 potentiator -4, D1 ag 7, LDHA block -4 and TRHR agonist 0.
For Cn1c(=O)[nH]c(=O)c2c1nc(N1CCN(CC(N)=O)CC1)n2Cc1ccc(Cl)c(Cl)c1 the results were LDHA block -1.
For COC(=O)c1nc(Cl)c(Cl)c(N)c1Cl the results were D1 antag -31*, TRHR PAM -1, D1 potentiator -3, D1 ag 0, LDHA block -5 and TRHR agonist 0.
CN1CCc2cc3c(c4c2[C@H]1[C@H](O)c1ccccc1-4)OCO3 was read as D1 antag 10, TRHR PAM 5, D1 potentiator 2, D1 ag -3, LDHA block 15 and TRHR agonist 0.
Screening CCCCCCCCc1ccc(-c2ccc(CCCC)cc2)nc1 returned LDHA block 0.
O=C(NCc1ccc2c(c1)OCO2)c1cc(COc2c(F)cccc2F)on1 was read as D1 antag -13, TRHR PAM -2, D1 potentiator -3, D1 ag 14, LDHA block 0 and TRHR agonist -1.
CCOC(=O)c1c(-c2cccs2)csc1NC(=O)C(C)(C)C was read as D1 antag 9, TRHR PAM 0, D1 potentiator 9, D1 ag 34*, LDHA block 6 and TRHR agonist 0.
`CN(C)CCCNc1ncnc2c1cnn2-c1ccccc1` gave D1 antag -14, TRHR PAM -5, D1 potentiator -5, D1 ag 3, LDHA block -9 and TRHR agonist 1.
For CCOC(=O)c1cc(OC(=O)c2cccc(C)c2)n(-c2ccccc2)n1 the results were D1 antag -3, TRHR PAM 8, D1 potentiator -1, D1 ag 2, LDHA block 3 and TRHR agonist 0.
For COCCCNCCCOc1ccc(Cl)cc1Br the results were D1 antag -1, TRHR PAM 1, D1 potentiator -4, D1 ag 8, LDHA block 0 and TRHR agonist 2.
Screening CCCCCOc1ccc(Br)cc1CSC(=N)N returned D1 antag 26, TRHR PAM 5, D1 potentiator 9, D1 ag 30*, LDHA block -7 and TRHR agonist 0.
`COc1cccc(NC(=O)c2sc3nc(C)c(C(=O)Nc4ccc(C)cc4C)c(-c4ccco4)c3c2N)c1` gave D1 antag -11, TRHR PAM 4, D1 potentiator -1, D1 ag 36*, LDHA block -2 and TRHR agonist 8.
`COc1ccc(CCn2c(N)cc(=O)[nH]c2=O)cc1OC` gave D1 antag -48*, TRHR PAM 7, D1 potentiator -7, D1 ag 1, LDHA block 3 and TRHR agonist 0.
`CC(NCCCOc1cccc2ccccc12)c1ccccc1` (stereo not drawn) gave D1 antag 1, TRHR PAM 8, D1 potentiator 2, D1 ag 39*, LDHA block -3 and TRHR agonist 1.
Screening COc1ccc(/C=N/Nc2ncnc3c2[nH]c2ccccc23)c(OC)c1OC returned D1 antag -5, TRHR PAM -4, D1 potentiator -2, D1 ag 5, LDHA block -1 and TRHR agonist 0.
